Bioassay records: PubChem, National Center for Advancing Translational Sciences (NCATS)
ELG1 genotox: induces genotoxicity in HEK293T cells with luciferase-tagged ELG1. hit rate 1.3% among 330,000. HEK293T ELG1-luciferase reporter, luminescence, 16 h. AID 504466. Potency, µM (titrated, usually from 46 µM), without a hit: top-dose activity change, positive = activation, hits mostly activators; further: % of control where 0% means no effect; nearly all actives have a fitted effect of over 60% in size
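HEK293T cells expressing luciferase-tagged ELG1 were treated with compound or DMSO for 16 hr at 37°C. Luciferase activity was then read after 30 min with ONE-Glo at room temperature; rising signal flags genetic stress.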
NPC1 prom act: activates the NPC1 promoter | Huh7 NPC1 promoter luciferase reporter, 24 h | Potency, µM (titrated, usually from 9.22 µM), for the others: at the highest dose activation, hits mostly activators | hit rate 2.4% among 320,000; further: % of control where 0% means no effect; nearly all actives have a fitted effect of over 60% in size
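Huh7 reporter cells (NPC1 promoter driving luciferase) are dosed with compound for 24 h at 37 °C, 5% CO2; luciferase detection reagent is then added and luminescence measured after 10 min at ambient temperature.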
Rab9 prom act: activates the Rab9 promoter; AID 485297; Huh7 Rab9 promoter-luciferase reporter, luminescence, 24 h; hit rate 2.8% among 320,000; Potency, µM (doses to about 9.22 µM), for the others: at the top dose activation, negative = inhibition, usual class: activators; further: % of control where 0% means no effect; nearly all actives have a fitted effect of over 60% in size
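Huh7 cells stably carrying a Rab9 promoter-luciferase reporter, 1500 cells per well in OP-MEM I with 10% FBS, treated with compound 24 hours at 37C. Luciferase activity read by luminescence after 10 minutes with Amplite reagent.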
SMN2 splice enh: increases expression of the SMN2 splice variant; HEK293 SMN2-luciferase splicing reporter, luminescence, 30-36 h; Potency, µM (highest dose often 46.1 µM), for inactives: at the top dose activity change, positive = activation, usual class: activators; hit rate 2.8% among 210,000; further: % of control where 0% means no effect; nearly all actives have a fitted effect of over 55% in size
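HEK293 cells carry an SMN2 […]–luciferase reporter in which exon 7 inclusion puts luciferase in frame. Cells were plated 10-12 h before compound addition, then incubated 30-36 h at 37C. ONE-Glo luminescence was read; sodium butyrate at 4.5 mM final served as control.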
FLuc counter: firefly luciferase modulation, counter-screen for miR-21 project; P08659; purified FLuc, Km substrates, luminescence inhibition; Potency, µM (doses to about 57.5 µM), inactives show at the highest dose activity change, negative = inhibition, usual class: inhibitors; hit rate 6.9% among 360,000;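 further: plate controls were vehicle for no effect and reference inhibitor for full effect; nearly all actives have a fitted effect of over 55% in size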
Target sequence (P08659 whole entry, looked up): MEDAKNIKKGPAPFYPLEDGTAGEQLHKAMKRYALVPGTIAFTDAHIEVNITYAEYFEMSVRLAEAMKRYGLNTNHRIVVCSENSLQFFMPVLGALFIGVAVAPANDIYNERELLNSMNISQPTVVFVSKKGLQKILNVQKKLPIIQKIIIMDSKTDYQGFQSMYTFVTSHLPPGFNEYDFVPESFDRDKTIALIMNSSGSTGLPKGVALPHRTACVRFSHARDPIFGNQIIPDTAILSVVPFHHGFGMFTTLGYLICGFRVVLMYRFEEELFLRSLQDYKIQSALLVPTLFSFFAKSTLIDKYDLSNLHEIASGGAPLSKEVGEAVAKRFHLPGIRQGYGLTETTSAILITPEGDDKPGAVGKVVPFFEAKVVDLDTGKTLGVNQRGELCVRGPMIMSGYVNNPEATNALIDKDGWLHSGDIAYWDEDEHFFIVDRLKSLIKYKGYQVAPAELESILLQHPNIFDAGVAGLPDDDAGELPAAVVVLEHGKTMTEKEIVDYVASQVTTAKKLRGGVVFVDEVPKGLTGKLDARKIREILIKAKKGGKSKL
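Biochemical qHTS of compounds, final roughly 60 µM downward over six points, against 10 nM purified firefly luciferase using Km concentrations of substrates (10 uM D-luciferin, 10 uM ATP) in Tris acetate pH 7.5 buffer; luminescence output.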
Active calls of the source: *; ? = inconclusive; . = no result given; [ ] = remark or other dose. This is a sample that favours compounds with a hit; in the whole collection about 7.4% have one here. The call rests on the fitted dose curve; in most records, active means well fitted curve in the direction sought with a large enough effect; inconclusive means small, poorly fitted or top-dose-only effect, or another doubt; inactive means no such curve, though single readings can be large; an effect the other way counts as inactive or inconclusive. Potency means the concentration at half of the fitted maximal effect.

SMILES	ELG1 genotox	NPC1 prom act	Rab9 prom act	SMN2 splice enh	FLuc counter
CN(CC(=O)Nc1c(Cl)cccc1Cl)C(=O)c1ccc(-n2cncn2)c([N+](=O)[O-])c1	-1.0%	-2.9%	7.5%	.	1.9%
Nc1nc(SCC(=O)NCCO)nc2sc3c(c12)CCCC3	11.3%	6.1%	-2.1%	10.5%	16.9µM*
COc1ccc(CC(=O)NC2CC2)cc1OC	-0.7%	0.4%	-2.4%	.	-2.2%
CCOc1ccc2nc(N3CCC(C(=O)N4CCN(C5CCCCC5)CC4)CC3)sc2c1	4.2%	11.5%	1.8%	-16.2%	-18.8%
COc1ccc(N2CSC3=C(C#N)C(c4cc(OC)ccc4OC)CC(=O)N3C2)c(OC)c1 (stereo not given)	-4.6%	12.6%	14.0%	-7.3%	?
CCn1nnnc1SCC(=O)Nc1nc(C)c(C)s1	1.1%	16.9%	23.4%	?	-16.9%
Cc1ccc(-n2ncc(C#N)c2N)cc1	4.9%	-3.9%	0.8%	.	-3.4%
COc1cc(C(=O)Nc2nc(-c3ccc(C)cc3)cs2)ccc1OCC(=O)N1CCOCC1	-10.5%	12.6%	29.2%	-41.6%	?
COc1ccc2cc(C3=CCCCC3)ncc2c1	?	2µM*	?	.	0.849µM*
COc1ccc(N/C=C/C(=O)C(C)(C)C)cc1	10.0%	-0.3%	-3.5%	.	12µM*
COc1cc(OC)c(C2CC(=O)N3CN(c4ccc(C)cc4)CSC3=C2C#N)cc1OC (stereo not given)	2.8%	?	25.4%	6.7%	15.1µM*
CCSc1nnc(NC(=O)CSc2nc(C)cc(C)n2)s1	1.1%	2.0%	-4.0%	0.0%	13.5%
COc1cc2c(cc1OC)C(c1ccccc1)N(C(=O)c1cccc(S(C)(=O)=O)c1)CC2 (stereo not given)	18.3%	1.1%	4.9%	.	-0.8%
O=C(COC(=O)c1ccco1)Nc1ccc2c(c1)OCCO2	1.0%	-3.0%	0.6%	-1.2%	2.39µM*
Cc1cccc2sc(NC(=O)CSc3cn[nH]n3)nc12	-0.4%	-3.2%	1.4%	.	-15.0%
Cc1nnc(SCc2ccc3c(c2)OCO3)s1	20.6µM*	20.5%	?	12.7%	?
Cc1ccc(Nc2nc(-c3cccs3)cs2)nc1	0.517µM*	0.447µM*	0.447µM*	1.41µM*	0.239µM*
COc1cccc(NC2=Nc3cccc4cccc2c34)c1	3.8%	-3.1%	-3.2%	13.5%	12µM*
Cc1cccc(C(=O)Nc2ccc(C(=O)Nc3ccc(O)cc3)cc2)c1	?	0.8%	9.3%	.	-4.0%
Cc1cc2c(c3oc(=O)c4ccccc4c13)CN(Cc1ccc(F)cc1)CO2	.	.	.	-5.9%	-11.0%
CC(C)=CC(=O)NCCc1ccccc1	.	.	.	12.6µM*	13.5µM*
CCOc1ccc(CC(=O)Nc2cccc(-c3ccc4nnc(C)n4n3)c2)cc1	?	-7.0%	0.2%	2.7%	-12.8%
CCn1c(SC(C)C(=O)Nc2ccc3c(c2)OCCO3)nnc1C1CC1 (stereo not given)	-0.4%	0.0%	1.9%	.	23.9µM*
CCC(CC)c1nnc(NC(=O)C23CC4CC(CC(NC(C)=O)(C4)C2)C3)s1	-4.6%	-2.1%	3.1%	.	3.1%
O=[N+]([O-])c1cc(/C=N/Nc2nc3ccccc3[nH]2)c(O)cc1O	?	-30.6%	-27.9%	-65.2%	23.9µM*
SMILES	ELG1 genotox	NPC1 prom act	Rab9 prom act	SMN2 splice enh	FLuc counter
COc1ccccc1Cn1cc(C(=O)c2ccc(C)cc2)c(=O)c2cc(C)ccc21	.	.	.	1.0%	-1.6%
COc1ccc2c(c1)Cc1sc(NC(C)=O)nc1-2	8.2µM*	1µM*	0.794µM*	5.62µM*	4.78µM*
Cc1ccc(-c2nc3ccccc3[nH]2)cc1NC(=S)NC(=O)c1ccccc1Br	-0.5%	-3.7%	1.8%	-52.9%	5.36µM*
COc1ccccc1C(=O)N/C(=N/c1nc(C)cc(C)n1)Nc1ccccc1	-7.8%	3.2%	1.6%	.	0.8%
CCCCOc1cccc(C(=O)Nc2ccc3oc(-c4cccnc4)nc3c2)c1	.	.	.	-0.5%	1.3%
CN(CC(=O)Nc1cccc(Cl)c1)S(=O)(=O)c1ccc2[nH]c3c(c2c1)CCCC3	.	.	.	.	2.0%
CC1(C)C2CC=C(/C=N/NC(=O)c3ccccc3O)C1C2 (stereo not given)	-0.4%	-0.7%	-2.8%	-15.3%	7.57µM*
COc1ccc(O)c(-c2nc(N)nc(N)n2)c1	15.0%	3.98µM*	-1.2%	.	?
O=C(O)CN(CCN(CC(=O)O)CC(=O)O)CCN(CC(=O)O)CC(=O)O	.	-2.7%[46.1 µM]	-21.1%[46.1 µM]	4.8%	.
N#Cc1cc2c(nc1SC1CC(=O)N(c3ccccc3)C1=O)CCC2 (stereo not given)	2.6%	-11.0%	-13.4%	-78.1%	10.7µM*
COc1cccc(/C=N/Nc2snc(SC)c2C#N)c1	2.0%	?	25.0%	-27.9%	4.78µM*
COc1ccc(NC(=O)c2ccc(COc3ccccc3)o2)cc1	-0.5%	-1.8%	-0.7%	-22.2%	23.9µM*
N#C/C(=N\Nc1ccccc1)C(=N)N1CCCCC1	6.51µM*	2µM*	?	11.2µM*	5.36µM*
OC[C@H]1O[C@H](n2cnc3c(N[C@H]4CCC[C@@H]4O)ncnc32)[C@H](O)[C@@H]1O	.	7.6%[46.1 µM]	2.9%[46.1 µM]	.	.
CN(C)c1ccc(CNC(=O)C2CCN(S(=O)(=O)c3ccc4[nH]c(=O)ccc4c3)CC2)cc1	.	.	.	.	-1.5%
Cc1nn(-c2ccccc2)c(/N=C/c2ccc(O)cc2)c1-c1ccccc1	14.1%	?	?	17.8µM*	-5.3%
COCc1nnc(NC(=O)c2sc3ccccc3c2Cl)s1	?	?	?	7.7%	5.36µM*
CCOc1ccc(NC(=O)c2cc3c(n(-c4ccc(OC)cc4)c2=O)CC(C)(C)CC3=O)cc1	.	.	.	-0.8%	-0.3%
